Experimental data: PubChem BioAssay (EPA / NIEHS)
Records with an inconclusive call do not appear. Active and inactive are the calls of the source. The calls were made as follows, unless noted: active = hit-call score of the fitted dose curve at least 0.9, where 1 is the maximum; inconclusive = response in the unintended direction; inactive = score below 0.9.

Columns and labels:
[1] = ATG_TGFb_CIS: Attagene CIS-FACTORIAL HepG2 Assay for human Transforming Growth Factor (TGF) (AID 2282967; active = hit-call score of the fitted dose curve at least 0.9, where 1 is the maximum; inactive = score below 0.9); details: HepG2 Attagene CIS TGFb reporter, mRNA transcription; actives raise or lower the signal
Method in brief: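 HepG2 cells transiently transfected with cis-promoter-driven multiplexed reporter units; 24 h compound exposure. Reporter mRNA measured by RT-PCR, 6-FAM labeling, HpaI digestion and capillary electrophoresis; bidirectional fit versus DMSO baseline.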

[2] = ATG_VDRE_CIS: Attagene CIS-FACTORIAL HepG2 Assay for human Vitamin D Receptor Element (VDRE) (AID 2282968; active = hit-call score of the fitted dose curve at least 0.9, where 1 is the maximum; inactive = score below 0.9); details: HepG2 VDRE cis-reporter transcription, actives raise or lower the signal
Method in brief: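 Reporter mRNA induction, quantified by capillary electrophoresis of fluorescently labelled RT-PCR products, was read 24 h after dosing HepG2 cells carrying transiently transfected cis-regulated reporter units; gain or loss relative to DMSO.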

[3] = target: Nuclear receptor subfamily 1 group I member 3 (Homo sapiens) (UniProt Q14994); assay: ATG_CAR_TRANS: Attagene TRANS-FACTORIAL HepG2 Assay for human Constitutive Androstane Receptor (CAR) (AID 2282969); details: HepG2 Attagene TRANS-FACTORIAL CAR reporter;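 also: activators raise reporter mRNA above DMSO so AC50 marks induction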
Nuclear receptor subfamily 1 group I member 3 (Homo sapiens), sequence (Q14994 whole entry, looked up, the tested form may be a part): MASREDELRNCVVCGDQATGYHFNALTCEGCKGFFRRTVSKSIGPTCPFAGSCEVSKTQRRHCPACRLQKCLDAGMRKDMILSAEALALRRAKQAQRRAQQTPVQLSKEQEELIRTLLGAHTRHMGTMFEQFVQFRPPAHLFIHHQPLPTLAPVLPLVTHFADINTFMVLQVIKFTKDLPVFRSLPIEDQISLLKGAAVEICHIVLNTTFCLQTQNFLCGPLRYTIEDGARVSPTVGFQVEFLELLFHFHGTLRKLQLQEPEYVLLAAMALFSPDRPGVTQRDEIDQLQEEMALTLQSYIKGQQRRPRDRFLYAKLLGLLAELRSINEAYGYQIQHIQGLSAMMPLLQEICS
Method in brief: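 Readout is reporter mRNA induction, quantified by fluorescent primer extension and capillary electrophoresis after RT-PCR. Cells were HepG2 transiently carrying chimeric NR-Gal4 constructs with GAL4-UAS reporters, treated for 24 h; activity scored upward from DMSO.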

[4] = target: Steroid hormone receptor ERR1 (Homo sapiens) (UniProt P11474); assay: ATG_ERRa_TRANS: Attagene TRANS-FACTORIAL HepG2 Assay for human Estrogen-Related Receptor alpha (ERRa) (AID 2282971); details: HepG2 Attagene TRANS reporter, ERRa transactivation
Steroid hormone receptor ERR1 (Homo sapiens), sequence (P11474 whole entry, looked up, the tested form may be a part): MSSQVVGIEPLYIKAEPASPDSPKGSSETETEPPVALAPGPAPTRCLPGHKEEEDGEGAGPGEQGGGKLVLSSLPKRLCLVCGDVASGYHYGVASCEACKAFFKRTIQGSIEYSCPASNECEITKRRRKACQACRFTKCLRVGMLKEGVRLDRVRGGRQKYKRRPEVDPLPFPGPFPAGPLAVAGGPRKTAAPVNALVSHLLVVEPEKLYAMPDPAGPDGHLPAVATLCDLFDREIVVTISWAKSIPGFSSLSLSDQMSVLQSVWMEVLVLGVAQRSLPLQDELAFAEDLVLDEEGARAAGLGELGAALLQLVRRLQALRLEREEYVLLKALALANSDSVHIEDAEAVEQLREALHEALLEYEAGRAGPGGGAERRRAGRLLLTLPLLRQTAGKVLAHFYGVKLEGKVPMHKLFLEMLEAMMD
Method in brief: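 HepG2 cells were transiently transfected with multiple GAL4-UAS reporter units, then dosed with compound for 24 h. Total RNA was reverse-transcribed, reporter cDNA PCR-amplified and fluorescently labelled, and fragments resolved by capillary electrophoresis; induction was compared with DMSO.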

[5] = target: X-box-binding protein 1 (Homo sapiens) (UniProt P17861); assay: ATG_Xbp1_CIS: Attagene CIS-FACTORIAL HepG2 Assay for human X-box Binding Protein 1 (XBP1) (AID 2282972; active = hit-call score of the fitted dose curve at least 0.9, where 1 is the maximum; inactive = score below 0.9); details: HepG2 XBP1 cis-element reporter, Attagene multiplex; actives raise or lower the signal
X-box-binding protein 1 (Homo sapiens), sequence (P17861 whole entry, looked up): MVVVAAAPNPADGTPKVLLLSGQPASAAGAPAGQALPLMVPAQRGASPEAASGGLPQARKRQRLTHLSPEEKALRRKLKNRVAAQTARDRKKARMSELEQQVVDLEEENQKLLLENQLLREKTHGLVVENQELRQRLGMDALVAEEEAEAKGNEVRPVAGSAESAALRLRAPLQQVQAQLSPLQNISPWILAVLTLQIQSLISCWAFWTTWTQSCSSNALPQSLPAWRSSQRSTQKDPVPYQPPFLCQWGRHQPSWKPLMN
Method in brief: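 HepG2 cells transiently transfected with cis-regulated multiple reporter transcription units; endogenous transcription factor activity measured 24 hours after chemical dosing. Reporter mRNA quantified by RT-PCR, 6-FAM primer extension, HpaI digestion and capillary electrophoresis; bidirectional fitting versus DMSO.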

[6] = target: Estrogen-related receptor gamma (Homo sapiens) (UniProt P62508); assay: ATG_ERRg_TRANS: Attagene TRANS-FACTORIAL HepG2 Assay for human Estrogen-Related Receptor gamma (ERRg) (AID 2282977); details: HepG2 Attagene TRANS reporter, ERRg transactivation;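 also: hits increase reporter signal over DMSO so potencies reflect activators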
Estrogen-related receptor gamma (Homo sapiens), sequence (P62508 whole entry, looked up, the tested form may be a part): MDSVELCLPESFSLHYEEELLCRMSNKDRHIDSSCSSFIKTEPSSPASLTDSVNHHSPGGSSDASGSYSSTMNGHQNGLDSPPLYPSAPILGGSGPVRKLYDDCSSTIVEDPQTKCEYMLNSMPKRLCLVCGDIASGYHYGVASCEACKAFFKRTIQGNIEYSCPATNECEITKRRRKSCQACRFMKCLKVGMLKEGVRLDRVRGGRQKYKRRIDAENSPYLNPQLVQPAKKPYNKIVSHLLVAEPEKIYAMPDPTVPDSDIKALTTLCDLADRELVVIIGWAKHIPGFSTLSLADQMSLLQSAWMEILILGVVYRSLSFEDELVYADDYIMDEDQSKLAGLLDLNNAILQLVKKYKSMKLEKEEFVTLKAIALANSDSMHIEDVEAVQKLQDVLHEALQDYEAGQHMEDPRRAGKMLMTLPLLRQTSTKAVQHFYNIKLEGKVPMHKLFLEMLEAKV
Method in brief: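 HepG2 cells transiently transfected with multiplexed GAL4-UAS reporter units driven by chimeric NR-Gal4 proteins; 24 h exposure. Reporter mRNA quantified by RT-PCR, fluorescent labelling, HpaI digestion and capillary electrophoresis; gain of signal vs DMSO.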

[7] = target: Glucocorticoid receptor (Homo sapiens) (UniProt P04150); assay: ATG_GR_TRANS: Attagene TRANS-FACTORIAL HepG2 Assay for human Glucocorticoid Receptor (GR) (AID 2282978); details: HepG2 Attagene TRANS GR reporter, mRNA transcription;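 also: activators score as hits since higher reporter transcript over DMSO is fitted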
Glucocorticoid receptor (Homo sapiens), sequence (P04150 whole entry, looked up, the tested form may be a part): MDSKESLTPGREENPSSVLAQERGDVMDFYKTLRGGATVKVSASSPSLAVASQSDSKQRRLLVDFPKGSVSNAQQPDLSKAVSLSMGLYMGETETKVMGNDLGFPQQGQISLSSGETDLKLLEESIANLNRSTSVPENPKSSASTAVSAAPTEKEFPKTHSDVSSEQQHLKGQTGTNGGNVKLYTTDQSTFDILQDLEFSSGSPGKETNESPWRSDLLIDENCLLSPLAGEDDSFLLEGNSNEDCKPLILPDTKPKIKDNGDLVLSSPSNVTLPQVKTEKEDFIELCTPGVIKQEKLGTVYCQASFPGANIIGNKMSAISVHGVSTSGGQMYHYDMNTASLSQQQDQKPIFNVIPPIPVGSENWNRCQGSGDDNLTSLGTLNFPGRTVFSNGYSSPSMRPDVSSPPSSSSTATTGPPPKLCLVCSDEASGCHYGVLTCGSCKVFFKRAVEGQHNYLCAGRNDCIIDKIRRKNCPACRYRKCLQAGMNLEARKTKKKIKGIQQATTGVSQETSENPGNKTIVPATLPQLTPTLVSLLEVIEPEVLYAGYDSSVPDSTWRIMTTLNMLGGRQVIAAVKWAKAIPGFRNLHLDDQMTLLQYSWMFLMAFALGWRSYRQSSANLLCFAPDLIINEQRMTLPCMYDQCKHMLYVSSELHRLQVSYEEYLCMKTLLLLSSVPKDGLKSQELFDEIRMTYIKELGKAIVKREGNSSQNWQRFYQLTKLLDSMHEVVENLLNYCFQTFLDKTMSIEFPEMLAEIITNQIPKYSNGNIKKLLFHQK
Method in brief: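 In this trans-factorial format, exogenous NR-GAL4 chimeric proteins in transfected HepG2 cells regulate GAL4-UAS reporter transcription. After 24 h treatment, reporter mRNA induction relative to DMSO is read by RT-PCR and capillary electrophoresis.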

[8] = target: Oxysterols receptor LXR-alpha (Homo sapiens) (UniProt Q13133); assay: ATG_LXRa_TRANS: Attagene TRANS-FACTORIAL HepG2 Assay for human Liver X Receptor alpha (LXRa) (AID 2282980); details: HepG2 Attagene TRANS reporter, LXRa transactivation
Oxysterols receptor LXR-alpha (Homo sapiens), sequence (Q13133 whole entry, looked up): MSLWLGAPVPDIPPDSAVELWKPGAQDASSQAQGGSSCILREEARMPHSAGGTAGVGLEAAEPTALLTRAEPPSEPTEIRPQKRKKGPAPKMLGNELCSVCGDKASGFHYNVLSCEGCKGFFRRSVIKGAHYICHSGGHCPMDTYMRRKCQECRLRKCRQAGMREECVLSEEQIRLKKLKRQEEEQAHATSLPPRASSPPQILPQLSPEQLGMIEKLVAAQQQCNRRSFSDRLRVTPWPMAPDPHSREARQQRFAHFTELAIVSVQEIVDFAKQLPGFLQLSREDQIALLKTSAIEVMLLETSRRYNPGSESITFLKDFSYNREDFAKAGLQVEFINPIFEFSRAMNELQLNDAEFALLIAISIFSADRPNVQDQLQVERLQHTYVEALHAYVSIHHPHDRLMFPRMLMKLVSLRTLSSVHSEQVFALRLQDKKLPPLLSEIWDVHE
Method in brief: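 Transient HepG2 transfectants, 24 h dosing, RT-PCR/CE mRNA reporter quantitation; gain-of-signal vs DMSO.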

[9] = target: Oxysterols receptor LXR-beta (Homo sapiens) (UniProt P55055); assay: ATG_LXRb_TRANS: Attagene TRANS-FACTORIAL HepG2 Assay for human Liver X Receptor beta (LXRb) (AID 2282981); details: HepG2 Attagene TRANS GAL4-LXRb reporter, mRNA
Oxysterols receptor LXR-beta (Homo sapiens), sequence (P55055 whole entry, looked up, the tested form may be a part): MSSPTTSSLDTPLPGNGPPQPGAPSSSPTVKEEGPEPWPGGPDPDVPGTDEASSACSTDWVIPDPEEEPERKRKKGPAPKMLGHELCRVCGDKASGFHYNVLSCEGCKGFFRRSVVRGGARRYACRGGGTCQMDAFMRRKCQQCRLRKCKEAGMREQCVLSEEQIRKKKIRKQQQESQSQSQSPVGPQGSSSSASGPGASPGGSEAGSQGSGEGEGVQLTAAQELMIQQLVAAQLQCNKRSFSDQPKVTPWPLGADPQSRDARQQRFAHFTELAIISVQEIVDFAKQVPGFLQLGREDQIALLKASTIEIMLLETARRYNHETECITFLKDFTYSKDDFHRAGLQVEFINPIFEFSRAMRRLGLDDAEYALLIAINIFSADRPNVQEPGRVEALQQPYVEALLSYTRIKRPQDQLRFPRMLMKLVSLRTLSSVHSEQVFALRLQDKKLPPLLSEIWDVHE
Method in brief: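 Transient transfection HepG2 (multiplexed RTUs, GAL4-UAS); NR-Gal4 chimera; 24 h exposure; RNA → RT-PCR → 6-FAM primer extension → HpaI → CE; increase vs DMSO.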

[10] = target: Hepatocyte nuclear factor 4-alpha (Homo sapiens) (UniProt P41235); assay: ATG_HNF4a_TRANS: Attagene TRANS-FACTORIAL HepG2 Assay for human Hepatocyte Nuclear Factor 4 alpha (HNF4a) (AID 2282982); details: HepG2 HNF4a transactivation reporter, mRNA readout
Method in brief: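 Readout is fluorescent reporter-transcript fragments resolved by capillary electrophoresis after RT-PCR from HepG2 cells dosed for 24 h. Cells carried transfected GAL4-UAS reporter constructs measuring exogenous NR-GAL4 chimera activity; DMSO served as baseline.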

[11] = target: Transcriptional activator Myb (Homo sapiens) (UniProt P10242); assay: ATG_Myb_CIS: Attagene CIS-FACTORIAL HepG2 Assay for human Myeloblastosis (Myb) Proto-Oncogene Transcription Factor (AID 2282986; active = hit-call score of the fitted dose curve at least 0.9, where 1 is the maximum; inactive = score below 0.9); details: HepG2 Attagene CIS-FACTORIAL Myb reporter transcription; actives raise or lower the signal
Transcriptional activator Myb (Homo sapiens), sequence (P10242 whole entry, looked up): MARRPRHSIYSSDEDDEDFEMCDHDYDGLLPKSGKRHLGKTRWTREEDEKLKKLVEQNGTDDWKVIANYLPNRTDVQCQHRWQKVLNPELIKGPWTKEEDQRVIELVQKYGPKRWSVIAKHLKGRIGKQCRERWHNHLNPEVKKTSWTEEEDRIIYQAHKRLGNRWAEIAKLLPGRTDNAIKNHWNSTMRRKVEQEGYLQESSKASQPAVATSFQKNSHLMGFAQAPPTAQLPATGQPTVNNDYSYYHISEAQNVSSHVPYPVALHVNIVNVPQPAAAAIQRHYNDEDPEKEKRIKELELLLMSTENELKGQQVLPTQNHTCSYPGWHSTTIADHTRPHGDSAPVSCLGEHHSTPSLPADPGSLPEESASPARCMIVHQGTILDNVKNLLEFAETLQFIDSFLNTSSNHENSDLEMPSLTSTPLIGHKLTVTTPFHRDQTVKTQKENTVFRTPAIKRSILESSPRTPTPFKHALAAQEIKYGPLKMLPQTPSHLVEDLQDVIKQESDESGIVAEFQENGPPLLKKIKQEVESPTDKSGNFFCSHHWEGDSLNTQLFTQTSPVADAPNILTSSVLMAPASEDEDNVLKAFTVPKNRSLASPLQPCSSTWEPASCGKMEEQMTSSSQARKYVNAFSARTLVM
Method in brief: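 Steps: transfect HepG2 with cis-regulated reporter units; dose with chemical for 24 h; isolate RNA, reverse-transcribe, PCR-amplify and FAM-label reporter sequences; digest with HpaI; resolve by capillary electrophoresis. Activity fitted in both directions relative to DMSO.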

[12] = target: Nuclear respiratory factor 1 (Homo sapiens) (UniProt Q16656); assay: ATG_NRF1_CIS: Attagene CIS-FACTORIAL HepG2 Assay for human Nuclear Respiratory Factor 1 (NRF1) Orphan Gene (AID 2282987; active = hit-call score of the fitted dose curve at least 0.9, where 1 is the maximum; inactive = score below 0.9); details: HepG2 NRF1 cis-element reporter, Attagene multiplex; actives raise or lower the signal
Nuclear respiratory factor 1 (Homo sapiens), sequence (Q16656 whole entry, looked up, the tested form may be a part): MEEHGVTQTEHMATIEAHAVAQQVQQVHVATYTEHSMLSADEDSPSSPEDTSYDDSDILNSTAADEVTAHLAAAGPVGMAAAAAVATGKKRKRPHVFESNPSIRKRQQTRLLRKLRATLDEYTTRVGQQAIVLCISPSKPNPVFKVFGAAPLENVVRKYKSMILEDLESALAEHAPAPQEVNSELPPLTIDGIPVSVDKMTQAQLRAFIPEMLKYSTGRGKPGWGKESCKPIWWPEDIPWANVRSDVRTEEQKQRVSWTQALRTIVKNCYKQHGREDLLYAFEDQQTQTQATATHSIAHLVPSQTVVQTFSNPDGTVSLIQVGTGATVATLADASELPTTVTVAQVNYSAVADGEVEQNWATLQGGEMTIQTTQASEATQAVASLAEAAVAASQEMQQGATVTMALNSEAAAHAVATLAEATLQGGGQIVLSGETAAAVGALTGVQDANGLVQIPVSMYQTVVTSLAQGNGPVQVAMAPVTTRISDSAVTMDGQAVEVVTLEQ
Method in brief: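 Fluorescence intensity of labelled reporter cDNA fragments, resolved by capillary electrophoresis, served as readout for NRF1 cis-element activity. Transiently transfected HepG2 cells were dosed for 24 hours; activity in either direction was fitted against DMSO negative control.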

[13] = target: Androgen receptor (Homo sapiens) (UniProt P10275); assay: ATG_AR_TRANS: Attagene TRANS-FACTORIAL HepG2 Assay for human Androgen Receptor (AR) (AID 2282973); details: HepG2 Attagene TRANS-FACTORIAL AR reporter transcription
Method in brief: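 Transfected HepG2, 24 h treatment, chimeric NR-Gal4 driving GAL4-UAS reporters. mRNA induction by RT-PCR/capillary electrophoresis fluorescence; DMSO as negative control and baseline.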

[14] = ATG_M_19_TRANS: Attagene TRANS-FACTORIAL HepG2 Assay for M19 Transcription Factor (Internal Marker) (AID 2282974); details: HepG2 Attagene TRANS-FACTORIAL M19 internal marker reporter
Method in brief: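 Cells: human HepG2, transiently transfected with multiplexed reporter transcription units. Exposure: 24 h. Detection: RT-PCR of reporter mRNA with capillary electrophoresis. Analysis: gain-of-signal vs DMSO.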

[15] = ATG_Hpa5_TRANS: Attagene TRANS-FACTORIAL HepG2 Assay for human GAL4-Hpa5 Hepatocyte Transcription Factor Basal Promoter (AID 2282975); details: HepG2 Attagene GAL4-Hpa5 transcription reporter;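 also: hits are increases in reporter mRNA over DMSO baseline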
Method in brief: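 Basal-promoter GAL4 background control within the HepG2 trans-factorial panel of transiently transfected reporter units. Reporter mRNA is measured 24 h after dosing by RT-PCR and capillary electrophoresis, fitted for gain of signal versus DMSO.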

[16] = ATG_GAL4_TRANS: Attagene TRANS-FACTORIAL HepG2 Assay for GAL4 (Internal Marker) (AID 2282976); details: HepG2 Attagene TRANS GAL4 internal marker reporter
Method in brief: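 Fluorescence from capillary electrophoresis of labelled RT-PCR products quantifies reporter mRNA induction after 24 h dosing of HepG2 cells carrying transfected GAL4-UAS reporter transcription units. Vehicle DMSO serves as baseline.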

[17] = target: Bile acid receptor (Homo sapiens) (UniProt Q96RI1); assay: ATG_FXR_TRANS: Attagene TRANS-FACTORIAL HepG2 Assay for Farnesoid X Receptor (FXR) (AID 2282979); details: HepG2 Attagene TRANS FXR-GAL4 reporter transcription;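 also: hits raise reporter mRNA above DMSO so AC50 marks FXR activation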
Method in brief: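 Chimeric FXR-GAL4 activity in transiently transfected human HepG2 liver cells is scored as induction of reporter mRNA after 24 h of dosing. Detection uses RT-PCR with fluorescent labelling and capillary electrophoresis, with DMSO serving as baseline.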

[18] = ATG_M_32_TRANS: Attagene TRANS-FACTORIAL HepG2 Assay for M32 Transcription Factor (Internal Marker) (AID 2282984); details: HepG2 Attagene TRANS M32 internal marker reporter
Method in brief: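 Measures reporter mRNA induction in human HepG2 liver cells after 24 h chemical treatment. Transcripts from transiently transfected GAL4-UAS reporter units are amplified, fluorescently labelled and sized by capillary electrophoresis; gain of signal relative to DMSO.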

[19] = target: Nuclear receptor subfamily 4 group A member 2 (Homo sapiens) (UniProt P43354); assay: ATG_NURR1_TRANS: Attagene TRANS-FACTORIAL HepG2 Assay for human Nuclear Receptor Related Protein 1 (NURR1) (AID 2282985); details: HepG2 Attagene TRANS reporter, mRNA readout
Nuclear receptor subfamily 4 group A member 2 (Homo sapiens), sequence (P43354 whole entry, looked up, the tested form may be a part): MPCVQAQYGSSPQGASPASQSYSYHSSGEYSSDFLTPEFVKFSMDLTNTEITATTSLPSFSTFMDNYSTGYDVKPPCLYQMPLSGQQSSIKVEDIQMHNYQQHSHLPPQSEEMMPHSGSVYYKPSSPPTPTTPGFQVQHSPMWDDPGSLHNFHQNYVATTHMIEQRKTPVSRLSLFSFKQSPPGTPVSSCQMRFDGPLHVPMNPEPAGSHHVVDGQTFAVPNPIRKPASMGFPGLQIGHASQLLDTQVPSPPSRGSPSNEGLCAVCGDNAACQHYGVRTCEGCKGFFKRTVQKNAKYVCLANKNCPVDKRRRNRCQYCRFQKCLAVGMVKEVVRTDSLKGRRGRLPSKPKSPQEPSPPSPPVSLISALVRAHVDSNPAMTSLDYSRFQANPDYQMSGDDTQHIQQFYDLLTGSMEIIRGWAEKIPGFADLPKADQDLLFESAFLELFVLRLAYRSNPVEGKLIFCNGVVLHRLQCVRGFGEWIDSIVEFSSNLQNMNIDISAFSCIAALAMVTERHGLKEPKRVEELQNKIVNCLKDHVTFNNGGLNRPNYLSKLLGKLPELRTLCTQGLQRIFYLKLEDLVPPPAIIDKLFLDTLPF
Method in brief: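 Transient transfection of HepG2, human liver cells, with multiple GAL4-UAS reporter transcription units. Cells dosed 24 h, RNA isolated, reverse-transcribed, PCR-amplified, FAM-labelled, HpaI-digested, sized by capillary electrophoresis. DMSO served as negative control.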

[20] = ATG_M_06_TRANS: Attagene TRANS-FACTORIAL HepG2 Assay for M06 Transcription Factor (Internal Marker) (AID 2282983); details: HepG2 Attagene TRANS M06 internal marker reporter;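 also: reporter transcript level by RT-PCR then capillary electrophoresis fluorescence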
Method in brief: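 Measured by capillary electrophoresis of fluorescently labelled RT-PCR products, this endpoint reflects reporter mRNA in HepG2 cells harbouring exogenous NR-GAL4 reporter constructs after 24 h exposure, with DMSO as baseline.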

CCOP(=S)(Oc1cnc(C(C)(C)C)nc1)OC(C)C (stereo not given)
AC50 [1]: 86.9 µM (active) | AC50 [2]: 1.89 µM (active) | outcome [3]: inactive | outcome [4]: inactive | outcome [5]: inactive | outcome [6]: inactive | outcome [7]: inactive | AC50 [8]: 9.2 µM (active) | AC50 [9]: 11.1 µM (active) | outcome [10]: inactive | outcome [11]: inactive | outcome [12]: inactive

COc1ccc(C(=CC(=O)N2CCOCC2)c2ccc(Cl)cc2)cc1OC
outcome [1]: inactive | AC50 [2]: 11.4 µM (active) | outcome [4]: inactive | outcome [5]: inactive | outcome [13]: inactive | outcome [14]: inactive | outcome [15]: inactive | outcome [16]: inactive | outcome [6]: inactive | outcome [17]: inactive | outcome [8]: inactive | outcome [9]: inactive | outcome [10]: inactive | outcome [11]: inactive | outcome [12]: inactive

CCOP(=S)(OCC)SCCSCC
outcome [1]: inactive | outcome [3]: inactive | outcome [5]: inactive | outcome [15]: inactive | outcome [9]: inactive | outcome [10]: inactive | outcome [11]: inactive | outcome [12]: inactive

CC(C1CC1)C(O)(Cn1cncn1)c1ccc(Cl)cc1 (stereo not given)
outcome [1]: inactive | outcome [2]: inactive | outcome [5]: inactive | outcome [14]: inactive | outcome [8]: inactive | outcome [9]: inactive | outcome [18]: inactive | outcome [19]: inactive | outcome [11]: inactive | outcome [12]: inactive

Nc1nc(N)nc(NC2CC2)n1
outcome [1]: inactive | outcome [4]: inactive | outcome [5]: inactive | outcome [14]: inactive | outcome [6]: inactive | outcome [7]: inactive | outcome [17]: inactive | outcome [8]: inactive | outcome [9]: inactive | outcome [20]: inactive | outcome [18]: inactive | outcome [19]: inactive | outcome [11]: inactive | outcome [12]: inactive

CCC(=NOC/C=C/Cl)C1=C(O)CC(C2CCOCC2)CC1=O (stereo not given)
outcome [1]: inactive | outcome [2]: inactive | outcome [4]: inactive | outcome [5]: inactive | outcome [14]: inactive | outcome [15]: inactive | outcome [6]: inactive | outcome [7]: inactive | outcome [8]: inactive | outcome [9]: inactive | outcome [10]: inactive | outcome [18]: inactive | outcome [11]: inactive | outcome [12]: inactive

CSC1=N[C@@](C)(c2ccccc2)C(=O)N1Nc1ccccc1
outcome [1]: inactive | AC50 [2]: 24.3 µM (active) | outcome [5]: inactive | outcome [15]: inactive | outcome [7]: inactive | outcome [8]: inactive | outcome [9]: inactive | outcome [10]: inactive | outcome [18]: inactive | outcome [19]: inactive | outcome [11]: inactive | outcome [12]: inactive

C[N+]1(C)CCCCC1
outcome [1]: inactive | outcome [2]: inactive | outcome [5]: inactive | outcome [14]: inactive | outcome [8]: inactive | outcome [9]: inactive | outcome [10]: inactive | outcome [19]: inactive | outcome [11]: inactive | outcome [12]: inactive
